What is called inhibition is the drop in the measured response relative to a control, in per cent.

Several values for one entry are separate records, joined by “and”; a condition that tells them apart may be missing. Identical values can stand only once. More than one record can exist for a structure, and the calls need not agree. Activity calls are given as the source filed them.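 How the source made its calls, unless noted: active means inhibition at or above 50% relative to wild type and mutant plate controls; inactive means inhibition below 50%.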

Assay [1] in a line: inhibitors of TNFa-induced NFkB p65 translocation, primary screen, imaging, HUVEC, MLSMR starter and 10KST1 sets (AID 438;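 active means inhibition above 20% together with a positive visual image hit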;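 further: compound added about 3h40 before a 20 min TNFalpha stimulation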;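 on inhibition: signal is the nuclear over cytoplasmic p65 intensity ratio per well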). The settings on record: HUVEC TNFa-induced p65 nuclear translocation; cell count: measured here: nuclei count (cytotoxicity indicator), at 2.08 µM; inhibition: at 2 µM, stronger effect = higher value, 0% TNFa-plus-vehicle, 100% no-TNFa wells.
Assay [2] can be described thus: reduction of polyQ htt aggregates in cells – imaging, exon1htt(103Q)mCFP cells, high-content imaging, primary screen (AID 483;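 active means visual image review flags a hit and inhibition of aggregation exceeds 20%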;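 further: compound exposure lasted 3 days before fixation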;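 on nuclei count: percent of the per-plate median nuclei count of sample wells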). The settings on record: exon1htt(103Q)mCFP cell line, aggregate imaging, at 2 µM; inhibition of aggregation: stronger effect = higher value; nuclei count: measured here: cell count, toxicity.
Assay [3] is described as follows: endothelial E-selectin expression blockers – imaging, HUVEC, immunofluorescence, MLSMR starter and 10KST1 sets, primary screen (AID 487;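 active means visually confirmed hit in the image check and inhibition above 20%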;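 on inhibition: signal is fraction of cell area covered by stained E-selectin grains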;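 on nuclei count: 100% = median nuclei count of all wells on the same plate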). The settings on record: HUVEC TNFalpha-induced E-selectin immunofluorescence imaging, at 2 µM; inhibition: stronger effect = higher value; nuclei count: measured here: cell number, toxicity.
Assay [4] is described as follows: Primary imaging screen for DUSP6 inhibitors that restore phospho-Erk in transfected HeLa cells, chemical complementation (AID 609;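 active means compounds giving at least 50% inhibition in the cell-based MKP-3 phosphatase rescue imaging test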;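 on inhibition: phospho-Erk level distribution per well compared with pooled transfected vehicle control wells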). Particulars: HeLa MKP-3 transfected, phospho-Erk imaging KS statistic, at 10 µM, cells stimulated with TPA for 15 min.
Assay [5] has as its target Dual specificity protein phosphatase 6 (Homo sapiens) (UniProt Q16828). Described as above. Particulars: HeLa MKP-3 transfected, phospho-Erk imaging KS statistic; at 10 µM; stronger effect = higher value; cells stimulated with TPA for 15 min.
Assay [6] has as its target Voltage-gated potassium channel subunit beta-2 (Rattus norvegicus) (UniProt P62483). Nature of the assay: inhibitors of rat Kvbeta2 reductase activity – biochemical, NADPH fluorescence, primary screen (AID 622;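 active means fluorescence slope higher than the sample average by over 3 SD, cut at about -0.22 in these data, passing the limit was not always enough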;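 further: slope of raw intensity against log time taken from 70 to 1610 s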). Particulars: recombinant KvBeta, 4-cyanobenzaldehyde reduction, at 10 µM, stronger effect = higher value.
Assay [7] has the same target. Nature of the assay: enhancers of rat Kvbeta2 NADPH turnover – biochemical, NADPH fluorescence, primary screen (AID 623;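 active means NADPH fluorescence slope more negative than the mean of all samples by about 3 SD, 99.7% confidence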;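 further: fluorescence intensity change per second fitted from 20 to 320 s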). The settings on record: Recombinant KvBeta, NADPH fluorescence decrease slope, 10 min; at 10 µM; stronger effect = lower value.
The target in assay [8] is Alpha-2C adrenergic receptor (Homo sapiens) (UniProt P18825). Nature of the assay: compounds altering alpha2C-coupled GIRK flux – cell-based, HEK293 alpha2C/GIRK1/2, thallium flux, primary screen (AID 624;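 active means fluorescence slope after compound addition differing from the mean of all screened samples at 99.7% confidence, in either direction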;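 further: slope of fluorescence ratio to pre-addition baseline per second over 15 to 24 s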). The settings on record: thallium flux BTC fluorescence, at 10 µM, actives lie on both sides.
The nature of assay [9]: inhibitors of larval lipid processing in zebrafish, primary screen, whole organism, PED6 fluorescence, gall bladder and intestine (AID 686;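 active means a full or partial loss of lipid-probe fluorescence in the fish gall bladder, intestine or both, judged by eye; inactive means no fluorescence loss, or compound toxic to the fish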;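 further: larvae 5 to 7 days old with five fish per well; signal comes from phospholipase A2 cleavage of quenched PED6 carried via bile; overnight exposure to compound and PED6 before scoring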). Particulars: Zebrafish larvae PED6 lipid processing, fluorescence scoring; screened at 20 µM (by protocol).
Assay [10] can be described thus: loss of swimming-algae plug formation – whole organism, Chlamydomonas reinhardtii, WT vs cilia-less mutant, absorbance, 96-well, primary screen (AID 463189).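 Further: 0% = wild type cc124 cells in DMSO and 100% = ciliumless bld1 mutant cells.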 The settings on record: Chlamydomonas reinhardtii gravitaxis, OD600 absorbance, 2 days; at 10 µM; stronger effect = higher value.
Assay [11] in a line: blockers of RIG-like receptor reporter activation – cell-based, Sendai virus stimulus, luciferase, 10K MLSCN set, TLR/RLR signaling modifier project, primary screen (AID 602276;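 active means inhibition at or above 50% at 10 µM; inactive means inhibition below 50%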;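 further: firefly luciferase from ISG56 promoter only with Renilla not read in this screen; 0% = Sendai virus plus DMSO and 100% = medium plus DMSO without virus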). Particulars: HEK293 RL24 IRF3 luciferase reporter, at 10 µM, stronger effect = higher value.
The nature of assay [12]: TLR3 IRF3 reporter activation blockers – cell-based, poly I:C stimulus, luciferase, 10K MLSCN set, primary screen (AID 602277;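 active means inhibition of the reporter signal at or above 50%; inactive means inhibition below 50%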). Particulars: HEK293-TLR3 RL24 IRF3 luciferase reporter, at 10 µM, stronger effect = higher value. (In general: Reporter assays use an easily measured gene product as a stand-in for the process of interest.)
The mark [13] stands for this setting: measured here: cell density z-score.
The mark [14] stands for this setting: measured here: nuclear c-Myc green intensity z-score.
Where [15] appears, read: measured here: nuclear pErk red intensity z-score, stronger effect = higher value.

Sequence of Voltage-gated potassium channel subunit beta-2 (Rattus norvegicus) (P62483 whole entry, looked up): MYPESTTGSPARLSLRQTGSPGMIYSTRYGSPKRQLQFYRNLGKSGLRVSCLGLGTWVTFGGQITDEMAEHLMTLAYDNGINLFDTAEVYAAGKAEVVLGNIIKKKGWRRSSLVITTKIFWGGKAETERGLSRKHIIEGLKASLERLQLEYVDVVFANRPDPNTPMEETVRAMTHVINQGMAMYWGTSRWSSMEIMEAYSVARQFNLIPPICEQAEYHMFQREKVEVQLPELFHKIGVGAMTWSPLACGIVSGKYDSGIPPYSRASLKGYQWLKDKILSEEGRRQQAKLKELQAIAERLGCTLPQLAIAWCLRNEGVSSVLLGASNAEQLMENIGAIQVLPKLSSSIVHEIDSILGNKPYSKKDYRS
Sequence of Dual specificity protein phosphatase 6 (Homo sapiens) (Q16828 whole entry, looked up): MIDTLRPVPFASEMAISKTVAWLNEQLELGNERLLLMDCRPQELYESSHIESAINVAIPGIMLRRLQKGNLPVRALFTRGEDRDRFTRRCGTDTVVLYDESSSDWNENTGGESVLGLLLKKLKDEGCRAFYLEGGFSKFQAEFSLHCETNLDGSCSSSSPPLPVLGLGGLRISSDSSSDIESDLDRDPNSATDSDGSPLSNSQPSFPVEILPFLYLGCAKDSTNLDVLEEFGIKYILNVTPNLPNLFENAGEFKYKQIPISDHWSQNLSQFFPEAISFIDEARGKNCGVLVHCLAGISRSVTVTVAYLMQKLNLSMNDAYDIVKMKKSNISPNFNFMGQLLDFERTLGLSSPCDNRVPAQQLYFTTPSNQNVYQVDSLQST
Sequence of Alpha-2C adrenergic receptor (Homo sapiens) (P18825 whole entry, looked up): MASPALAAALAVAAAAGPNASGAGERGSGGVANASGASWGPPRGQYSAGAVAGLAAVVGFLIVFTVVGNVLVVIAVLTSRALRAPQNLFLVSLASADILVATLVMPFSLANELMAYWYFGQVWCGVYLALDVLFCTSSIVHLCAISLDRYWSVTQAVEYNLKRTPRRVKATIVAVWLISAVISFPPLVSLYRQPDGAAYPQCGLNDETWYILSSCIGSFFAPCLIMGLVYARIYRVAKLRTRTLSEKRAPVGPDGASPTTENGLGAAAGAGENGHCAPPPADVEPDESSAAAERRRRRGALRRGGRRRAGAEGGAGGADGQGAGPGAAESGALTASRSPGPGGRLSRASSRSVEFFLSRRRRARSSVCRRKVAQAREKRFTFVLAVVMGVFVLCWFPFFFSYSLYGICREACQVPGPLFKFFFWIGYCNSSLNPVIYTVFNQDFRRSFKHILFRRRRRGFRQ

Consider `NS(=O)(=O)c1cc2c(cc1Cl)NC(CSCc1ccccc1)=NS2(=O)=O`, for which the cell count in [1] amounted to 643. Also, the inhibition in [1] was -8.9% (inactive); in [3], -78.7% (inactive); in [5], 9.37% (inactive); in assay [10] it was 2.85% (inactive); in [11], 10.8% (inactive); in [12], 33.9% (inactive). In addition, the inhibition of aggregation in assay [2] is 13.9% (inactive). Besides, the nuclei count was 103% in assay [2] and 116% in assay [3]. The z-score was -0.00243 in assay [4] (setting [13]), -0.584 in [4] (setting [14]) and -0.561 in assay [4] (setting [15]). For the same compound, in assay [6], the fluorescence slope is -0.459 (inactive). Further, the NADPH fluorescence slope in assay [7] is -7.8e-05 (inactive). In assay [8], the slope is 0.00625 (inactive). Also, the call in assay [9] was inactive.

Regarding `Oc1c(I)cc(I)c2cccnc12`, the cell count in assay [1] was found to be 615. The inhibition in assay [1] is -0.5% (inactive); in assay [3], -79.9% (inactive); in [5], -11.9% (inactive); in assay [10] it was 2.25% (inactive); in [11], 12.4% (inactive); in assay [12] it was 30.5% (inactive). For the same compound, the inhibition of aggregation in [2] is -10.9% (inactive). Besides, the nuclei count in assay [2] was determined as 110%; in assay [3], 121%. The z-score in assay [4] (setting [13]) was -0.0594; in assay [4] (setting [14]), -1.99; in assay [4] (setting [15]), 1.27. In [6], the fluorescence slope was -0.436 (inactive). Further, the NADPH fluorescence slope in assay [7] was 7.6e-06 (inactive). For the same compound, in assay [8], the slope is 0.00528 (inactive). Besides, the call in [9] was inactive.

As for `CNCCC=C1c2ccccc2CCc2ccccc21`, the cell count in assay [1] was 525. For the same compound, the inhibition in [1] is 0.8% (inactive); in [3] it was -20.7% (inactive); in [5], -10.4% (inactive); in assay [10], 34% (inactive) and 30.7% (inactive); in [11], 29.4% (inactive); in assay [12] it was 43.5% (inactive). Moreover, the inhibition of aggregation in assay [2] was 8% (inactive). In addition, the nuclei count in [2] came to 77%; in assay [3], 117%. For the same compound, the figures for the z-score in assay [4] (setting [13]), in assay [4] (setting [14]) and in assay [4] (setting [15]) were -0.881, -0.123 and 2.59, respectively. In addition, the fluorescence slope in assay [6] is -0.521 (inactive). In addition, the NADPH fluorescence slope in [7] was -4.9e-05 (inactive). In addition, the slope in assay [8] was 0.00426 (inactive). Moreover, in assay [9], the outcome was inactive.

As to `C=CCc1ccccc1OCC(O)CNC(C)C` (stereo not given), the cell count in assay [1] was found to be 628. For the same compound, the inhibition in assay [1] is -8.8% (inactive); in [3] it was -120% (inactive); in assay [5] it was 7.39% (inactive); in assay [10], -2.53% (inactive) and -4.71% (inactive); in assay [11] it was 11.2% (inactive); in assay [12], 34.8% (inactive). Besides, the inhibition of aggregation in [2] is -10% (inactive). The nuclei count in assay [2] amounted to 89.9%; in assay [3], 131%. Also, the results for the z-score in [4] (setting [13]), in assay [4] (setting [14]) and in assay [4] (setting [15]) were 1.42, 0.365 and -0.961, respectively. The fluorescence slope in [6] was -0.466 (inactive). The NADPH fluorescence slope in assay [7] is -2.4e-05 (inactive). Also, the slope in assay [8] is 0.00435 (inactive). Also, the result in [9] was inactive.

Take `OCCN1CCN(CCCN2c3ccccc3Sc3ccc(Cl)cc32)CC1`: the cell count in assay [1] worked out at 705. Besides, the inhibition was -3% (inactive) in [1]; -112% (inactive) in assay [3]; 3.45% (inactive) in [5]; 3.48% (inactive) and 164% (active) in assay [10]; 17.3% (inactive) in [11]; 40.7% (inactive) in assay [12]. Further, the inhibition of aggregation in assay [2] was -20.6% (inactive). For the same compound, the results for the nuclei count in [2] and in [3] were 109% and 130%, respectively. The figures for the z-score in [4] (setting [13]), in assay [4] (setting [14]) and in [4] (setting [15]) were -0.393, 0.625 and 2.66, respectively. In assay [6], the fluorescence slope was -0.46 (inactive). In [7], the NADPH fluorescence slope was -5.7e-05 (inactive). The slope in assay [8] is 0.0036 (inactive). Besides, the compound was called inactive in assay [9].

Values taken from PubChem BioAssay.
